Test results from PubChem BioAssay AID602438 (Sanford-Burnham Center for Chemical Genomics, 2012).
Out of some 360,000 compounds screened, about 3,100 (0.86%) were called active. The sample holds actives, similar compounds and a random draw of the others, so the mix is not that of the screen. A number with no mark means an inactive call.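 The calls were made as follows: active = inhibition or corrected inhibition above about 18%, plus a signal ratio from 0.5 to 1.5 (limit read from the data, passing the limit was not always enough); inactive = the rest.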

Target: Neuropilin-1 (Homo sapiens) (UniProt O14786)
Sequence (O14786 whole entry, looked up): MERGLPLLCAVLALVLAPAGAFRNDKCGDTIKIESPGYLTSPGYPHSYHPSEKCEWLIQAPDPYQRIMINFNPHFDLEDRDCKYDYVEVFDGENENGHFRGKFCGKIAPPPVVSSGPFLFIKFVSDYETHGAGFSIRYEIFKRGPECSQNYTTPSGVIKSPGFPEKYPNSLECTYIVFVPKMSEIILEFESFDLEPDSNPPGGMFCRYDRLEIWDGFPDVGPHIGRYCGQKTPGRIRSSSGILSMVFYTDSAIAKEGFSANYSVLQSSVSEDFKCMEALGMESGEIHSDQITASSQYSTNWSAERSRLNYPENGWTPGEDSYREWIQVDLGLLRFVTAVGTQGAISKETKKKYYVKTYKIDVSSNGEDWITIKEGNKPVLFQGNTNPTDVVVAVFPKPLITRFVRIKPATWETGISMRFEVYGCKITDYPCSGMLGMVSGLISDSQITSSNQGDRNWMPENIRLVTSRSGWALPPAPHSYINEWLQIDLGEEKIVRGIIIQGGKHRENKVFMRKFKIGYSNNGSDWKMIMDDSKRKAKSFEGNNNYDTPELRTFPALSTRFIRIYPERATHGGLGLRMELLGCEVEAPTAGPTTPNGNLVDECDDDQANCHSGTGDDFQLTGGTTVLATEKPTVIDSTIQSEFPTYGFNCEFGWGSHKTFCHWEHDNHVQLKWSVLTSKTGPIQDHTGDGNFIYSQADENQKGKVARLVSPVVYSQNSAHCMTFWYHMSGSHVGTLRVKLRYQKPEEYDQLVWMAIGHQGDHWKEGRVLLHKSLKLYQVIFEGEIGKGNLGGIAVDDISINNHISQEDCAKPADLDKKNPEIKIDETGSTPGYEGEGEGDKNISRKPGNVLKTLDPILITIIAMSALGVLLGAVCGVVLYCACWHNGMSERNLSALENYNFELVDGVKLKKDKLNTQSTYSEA
Experiment: NRP-1/CendR peptide interaction modulators – biochemical, fluorescence polarization, uHTS, primary screen (AID 602438)
Details: FAM-RPARPAR peptide binding to NRP-1, fluorescence polarization; at 25 µM; stronger effect = higher value

Row | SMILES | inhibition
1 | Cc1cccc(OCC(=O)NC2CC(C)(C)NC(C)(C)C2)c1 | -1.1%
2 | COC(C[C@@H](O)[C@H](C)[C@H](O)COCc1ccccc1)OC | 18.6% (active)
3 | CC(=O)c1c(N)n(C)c(=O)n(C)c1=O | 5.8%
4 | COC(=O)c1cc(NC(=O)CN2CCC(C(N)=O)(N3CCCCC3)CC2)cc(C(=O)OC)c1 | 20.2% (active)
5 | Cc1cccc(NS(=O)(=O)c2cc(Cl)ccc2Cl)n1 | 7.9%
6 | O=[N+]([O-])c1ccc(CN2CC(N3CCC(c4ccccc4)CC3)CS2(=O)=O)cc1 (centres undefined) | 11.5%
7 | CC(C)Cn1cnc2c(SCc3ccc(Cl)cc3)nc(N)nc21 | 20.8% (active)
8 | O=P(c1cccs1)(c1cccs1)c1cccs1 | 6.4%
9 | COc1ccc(C(C(=O)NCc2ccccc2)n2c(=O)c(-c3ccccc3)nc3ccccc32)cc1 (centres undefined) | -0.4%
10 | O=C(c1ccc(F)cc1)C1CCN(Cc2cn[nH]c2-c2ccccc2)CC1 | -10.4%
11 | O=C1CC2(CCCCC2)Oc2ccc(OCC(=O)N3CCOCC3)cc21 | 0.6%
12 | COc1ccc(Cl)cc1S(=O)(=O)N1CCC(O)(c2ccc(Cl)cc2)CC1 | 3%
13 | CCOC(=O)c1cccnc1NC(=O)c1ccncc1 | -9.5%
14 | COc1cccc(-c2cc3nc(NCc4ccccc4OC)n(C)c(=O)c3s2)c1 | 9.9%
15 | COc1cc(OC)cc(C(=O)NC(C(=O)N2CCC2)C(C)C)c1 (centres undefined) | -2.9%
16 | CCCc1ccc(S(=O)(=O)N2CCN(C(=O)c3cc(C)on3)CC2)cc1 | 1.7%
17 | Cc1coc2c1c(C)cc1oc(=O)c(CC(=O)NCC(=O)N[C@H](C(=O)O)C(C)C)c(C)c12 | -3.3%
18 | N#CC(C(N)=O)=C1CCC2(CC1)OCCCCO2 | -11%
19 | O=C1N[C@H](Cc2c[nH]c3ccccc23)COC(=O)[C@H](Cc2ccc(F)cc2)C/C=C\C[C@H]1CC(=O)N(CCO)Cc1ccccc1 | 22.7% (active)
20 | COc1cccc(CNC(=O)[C@@H]2CCCN2C(=O)[C@@H]2CCCN2C(=O)c2ccccc2)c1 | -6.2%
21 | O=C(Nc1ccc(Cl)cc1)Nc1ccc(Oc2cccnc2)nc1 | 3.4%
22 | CC1(c2cccc(Br)c2)NC(=O)N(CC(=O)NCCC2=CCCCC2)C1=O (centres undefined) | 6.7%
23 | CCOc1ccc(CCNC(=O)C2=C(C)C(=O)OC23CCC(C)CC3)cc1OCC (centres undefined) | -1.3%

Row | SMILES | inhibition
24 | COc1ccccc1CCNS(=O)(=O)c1cc2c3c(c1)C(C)C(=O)N3CCC2 (centres undefined) | -11.3%
25 | Cc1nc(C(F)(F)F)ccc1C(=O)N1CCC1(C)C(=O)NS(=O)(=O)c1ccccc1Cl (centres undefined) | 13.8%
26 | CC(NCc1nc2ccccc2n1C)C12CC3CC(CC(C3)C1)C2 (centres undefined) | -3.5%
27 | CCOCCC(=O)Nc1ccc2c(c1)c(=O)n(C)n2-c1ccc2ccccc2c1 | -1.8%
28 | CCc1nnc(NC(=O)c2ccc(S(=O)(=O)NC3CCCCC3)cc2)s1 | -10.5%
29 | CCOC(=O)Nc1sc(C(=O)N(C)C)c(C)c1C(=O)OCC | 26.1% (active)
30 | CC1(C(=O)NS(=O)(=O)c2ccccc2Cl)CCN1C(=O)c1cccc(F)c1 (centres undefined) | 6.5%
31 | Cc1cc(C)c(S(=O)(=O)N2C=CC(C(F)(F)F)=NCC2)c(C)c1 | 3.5%
32 | COc1cccc2c(O)cc(=O)n(C)c12 | 19.9% (active)
33 | CC(C)Oc1ccc(CC(=O)NNC(=S)Nc2ccc(Br)cc2)cc1 | 1.7%
34 | O=C(Cc1ccc(S(=O)(=O)N2CCOCC2)s1)N1CCN(c2ccc(C(F)(F)F)cc2[N+](=O)[O-])CC1 | 27.6% (active)
35 | COc1ccc(CCN=C2SCC(=O)N2Cc2ccccc2)cc1OC | 32.3% (active)
36 | C=C(C)C1CC=C(C)/C(=N\NC(=O)CNc2ccccc2OC)C1 (centres undefined) | 20.9% (active)
37 | COc1ccc(C(=O)COC(=O)c2ccc([N+](=O)[O-])s2)cc1OC | 24.3% (active)
38 | Cc1ccc(N(C(=O)c2ccc(CN3CCOCC3)o2)C(C(=O)NCCC(C)C)c2cccs2)c(C)c1 (centres undefined) | 26.1% (active)
39 | Cc1scc(C(=O)NNC(=S)NCc2ccccc2)c1C | 6.1%
40 | CC(C)Sc1nc(N)nc2c1ncn2C1OC(CO)C(O)C1O (centres undefined) | -1.6%
41 | CCOC(=O)[C@]12CCC=C1N(Cc1ccccc1)C(=O)[C@H](CC(=O)N1CCCC1)C2 | -23.1%
42 | Cc1cccc(C)c1NC(=O)C(c1ccc(C(F)(F)F)cc1)n1c(=O)c(-c2ccco2)nc2ccccc21 (centres undefined) | -67%
43 | Cc1n[nH]c(=O)n1-c1ccc(Oc2ccccc2)cc1 | 20%
44 | O=C(Cc1ccccc1Cl)N1CCN(c2ccccn2)CC1 | -9.5%
45 | CC(C)Oc1ccc(C(CC(=O)N2CCOCC2)C(C)C)cc1 (centres undefined) | 9%
46 | CN(C)CCCNC(=O)c1cc(C(=O)Cc2ccc(Cl)cc2)c[nH]1 | 3.7%

Row | SMILES | inhibition
47 | Cn1nnnc1NCc1ccc(Cl)c(Cl)c1 | 12.8%
48 | N#Cc1ccc(C(=O)Nc2nc(-c3cccs3)c(C(=O)C(F)(F)F)s2)cc1 | 2.3%
49 | O=S(=O)(c1ccc(Cl)cc1)c1nc(-c2ccccc2F)oc1NCCN1CCOCC1 | 5.8%
50 | CC1(C)CC(=O)CC2(C1)NCC(c1ccccc1Cl)c1c2[nH]c2ccccc12 (centres undefined) | -3.3%
51 | C/C=N/NC(=O)CCCC(=O)N/N=C/C | 15%
52 | CC(OC(=O)c1cccnc1Cl)C(=O)NC1CCCCC1 (centres undefined) | 0.1%
53 | CCN(CCCCOC(=O)c1ccc(OC)c(OC)c1)C(C)Cc1ccc(OC)cc1 (centres undefined) | -0.7%
54 | COC(=O)[C@@]1(Cc2ccc(F)cc2)[C@H]2c3cc(C(=O)N4CCCC4)n(C[C@H](O)CO)c3C[C@H]2CN1C(=O)c1ccccc1 | -11.6%
55 | CC1(C)CN(c2ccc(-c3ccnc4ncnn34)cc2)C1=O | 9.3%
56 | CCN(CC)S(=O)(=O)c1ccc2[nH]cc(C(=O)NCCc3ccccc3)c(=O)c2c1 | 8.6%
57 | Cc1ccc(S(=O)(=O)N(CC(O)CN2CCCCC2)c2cccc([N+](=O)[O-])c2)cc1 (centres undefined) | -0.8%
58 | N#Cc1cccc(CN2CCC(=O)N([C@H](CO)c3ccccc3)CC2)c1 | 9.5%
59 | O=C(CNCc1ccco1)Nc1cc(S(=O)(=O)N2CCOCC2)ccc1N1CCCC1 | 7.8%
60 | COc1ccc2oc(N)c(C=O)c(=O)c2c1 | 13.3%
61 | Cc1cc(C(C)(C)C)cc(S(=O)(=O)Nc2ccc(C(=O)O)cc2)c1C | 7.7%
62 | CC1CCN(S(=O)(=O)c2ccc(S(=O)(=O)NCc3ccco3)cc2)CC1 | 8.7%
63 | O=C1CCC/C=C/C[C@@H](CC(=O)N(CCO)Cc2ccccc2)C(=O)NC[C@H](c2ccccc2)O1 | 4.9%
64 | Cc1nc2ccc(C(=O)O)cc2[nH]1 | 24.6% (active)
65 | C=CCN1CCN(c2ccncc2S(=O)(=O)N2CCN(C)CC2)CC1 | 1.6%
66 | O=C(OCC(=O)N1CCN(c2ccccc2)CC1)c1ccc([N+](=O)[O-])s1 | -3.7%
67 | O=C1NC[C@@H](c2ccccc2)OC(=O)[C@H](Cc2ccc(F)cc2)CC/C=C/C[C@H]1CC(=O)N(CCO)Cc1ccccc1 | 23.4% (active)
68 | CC(C)NC(=O)c1ccccc1S(=O)c1ccccc1C#N (centres undefined) | -10.3%
69 | CCOC(=O)N1CCC(N(CCOC)C(=O)Nc2ccc(C)c(C)c2)CC1 | -9.1%

Row | SMILES | inhibition
70 | COc1cccc(-n2cc3c(c2-c2ccccc2)c(=O)n(C)c(=O)n3C)c1 | -0.7%
71 | O=c1nc(NO)ccn1C1CCCO1 (centres undefined) | 7.6%
72 | O=C(O)C1CCN(c2ccc([N+](=O)[O-])cc2[N+](=O)[O-])CC1 | 27.4% (active)
73 | CCCCN1CCNC1=S | -6.7%
74 | O=C(NC1CCCC1)C(NS(=O)(=O)c1ccc(Br)s1)c1ccccc1 (centres undefined) | -3%
75 | CN(CCO)C(=O)c1nc[nH]c1C(=O)N(C)Cc1ccccc1 | 9.7%
76 | CCOC(=O)C1(C)CCCN(C(=O)c2ccc(F)c(Cl)c2)C1 (centres undefined) | 16.4%
77 | S=c1[nH]nc(Nc2ccccc2)s1 | 0.6%
78 | O=C(O)C(c1ccccc1)C1(O)CCCCC1 (centres undefined) | -0.6%
79 | Cc1cccc(C)c1NC(=O)CN1CCN(c2ccc(F)cc2)CC1 | 19.5% (active)
80 | Cc1csc(=O)n1CCC(=O)OCC(=O)NNC(=O)c1ccc(Br)cc1 | -1.9%
81 | Cc1noc(C)c1CSc1nc2cc(S(=O)(=O)N3CCOCC3)ccc2o1 | 21.4% (active)
82 | COC(=O)C1(C(=O)OC)C/C=C\CN(S(=O)(=O)c2ccccc2[N+](=O)[O-])CCC1 | 4.4%
83 | COc1cccc(CNC(=O)C2CCN(S(=O)(=O)c3cccc4cccnc34)CC2)c1 | -3%
84 | COc1ccc(NC(=O)c2cc(=O)[nH]c3ccccc23)cc1S(=O)(=O)N1CCOCC1 | 26.2% (active)
85 | Cc1cc(Cl)ccc1C(=O)C1CCCN(C(=O)c2nonc2C)C1 (centres undefined) | -2.6%
86 | O=[N+]([O-])c1cc2ccccc2nc1-c1ccccc1 | 20.7% (active)
87 | COC(=O)c1cc(NC(=O)CN2CCN(C(C)=O)CC2)cc(C(=O)OC)c1 | 3%
88 | COC(=O)c1c(C)[nH]c(C(=O)NCCc2ccc(S(N)(=O)=O)cc2)c1C | -1.4%
89 | COc1ccc(OCC(=O)OCCN(C)C)cc1 | 1.6%
